# From PubChem BioAssay (NCATS)
# Records with an inconclusive call do not appear. Calls of active or inactive are those of the source. Unless noted, calls follow the shape of the dose curve; as a rule, active = well fitted curve in the direction sought with a large enough effect; inconclusive = small, poorly fitted or top-dose-only effect, or another doubt; inactive = no such curve, though single readings can be large; an effect the other way counts as inactive or inconclusive.
# How the values were obtained:
# [1] = qHTS assay for small molecule agonists of retinoid X receptor alpha signaling (AID 588544; calls by dose curve;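 as to activation: 0% = DMSO basal wells and 100% = reference agonist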); settings: HEK293T RXRa-UAS-bla, beta-lactamase reporter, 18 h; 530 nm emission
# [2] = molecular target: Retinoic acid receptor RXR-alpha (Homo sapiens) (UniProt P19793); assay: as above; settings: HEK293T RXRa-UAS-bla, beta-lactamase reporter, 18 h; series mostly up to 76.7 µM
# [3] = qHTS assay for small molecule antagonists of retinoid X receptor alpha signaling (AID 588546; active = well fitted inhibition curve with a large enough effect in the signal ratio, with a control signal flat, not every such curve was filed as active; the % refers to the signal ratio;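 also: cells stimulated with 9-cis-retinoic acid as agonist; % is scaled to controls: 0 for no effect and ±100 for the full control effect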); settings: HEK293T RXRa-UAS-bla, beta-lactamase ratio, antagonist mode; measured here: W530 green channel, cytotoxicity proxy
# How it was run: (§1)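 Beta-lactamase reporter inhibition, read as CCF4 fluorescence ratio (ex 405, em 460/530 nm) after 2 h at RT. HEK293T UAS-bla cells, 2500/well, were stimulated with 9-cis-RA at 500 or 100 nM final alongside test compound for 18 h at 37 C.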
# [4] = molecular target: Retinoic acid receptor RXR-alpha (Homo sapiens) (UniProt P19793); assay: as above; settings: HEK293T RXRa-UAS-bla, beta-lactamase ratio, antagonist mode
# How it was run: as §1
# [5] = molecular target: Thyroid hormone receptor beta (Homo sapiens) (UniProt P10828); assay: qHTS assay for small molecule antagonists of thyroid hormone receptor beta signaling (AID 588547; active = well fitted inhibition curve with a large enough effect in the signal ratio, with a control signal flat, not every such curve was filed as active; the % refers to the signal ratio;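 also: cells stimulated with 0.4 nM T3 agonist during compound exposure; % is scaled to controls: 0 for no effect and ±100 for the full control effect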); settings: TR-UAS-bla HEK293, beta-lactamase ratio, antagonist mode, 18 h
# How it was run: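 TR-UAS-bla GripTite HEK293 cells in 2% charcoal/dextran FBS medium were preincubated 4 h at 37 C, given compound (0.59 nM to 92 uM) plus 0.4 nM T3 (final) for 18 h, then CCF4 for 2 h at RT; Hill fit gave IC50.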
# [6] = qHTS assay for small molecule agonists of the antioxidant response element (ARE) signaling pathway (AID 651741; active = well fitted activation curve with a large enough effect in the signal ratio; the % refers to the signal ratio; also: % of control where 0% means no effect); settings: HepG2 ARE-bla reporter, beta-lactamase FRET ratio, 16 h; series mostly up to 96 µM
# How it was run: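 Reporter: beta-lactamase under ARE, stably in HepG2. Exposure: 16 h, 37 C, compounds delivered in DMSO by pin tool after 5 h cell preincubation. Readout: FRET substrate fluorescence after 2 h at RT.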
# [7] = qHTS assay for environmental chemicals that activate the Aryl hydrocarbon Receptor (AhR) signaling pathway (AID 651777); settings: 1A2-DRE human hepatoma cells, luciferase, 24 h; stronger effect = higher value; also: % of control where 0% means no effect; nearly all actives have a fitted effect of over 15% in size
# How it was run: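 Following a 24 hr incubation with test chemicals at 37 C and 5% CO2, 1A2-DRE human hepatoma cells received One-Glo reagent; after 30 min at room temperature, luciferase output reflected CYP1A2 induction via AhR.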
# [8] = molecular target: Peroxisome proliferator-activated receptor alpha (Homo sapiens) (UniProt Q07869); assay: qHTS assay for small molecule agonists of the peroxisome proliferator-activated receptor alpha (PPARalpha) signaling pathway (AID 651778); settings: PathHunter PPARalpha complementation, chemiluminescence, 6 h; stronger effect = higher value; also: % of control where 0% means no effect
# How it was run: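 Cells plated at 2,000/well and held overnight at 37 C, 5% CO2, then compound added by pin tool for 6 hr; after PathHunter detection reagent and 60 min at room temperature, chemiluminescence from enzyme complementation was read.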
# [9] = qHTS assay for small molecule agonists of the antioxidant response element (ARE) signaling pathway measured by Nrf2-dependant transcriptional activity (AID 720636; active = well fitted curve in the direction sought with a large enough effect in the repeat runs; an effect the other way counts as inactive or inconclusive;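 also: HepG2 cells with an ARE-driven luciferase reporter; % of control where 0% means no effect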); settings: ARE-luc HepG2, Nrf2 luciferase reporter, 16 h; series mostly up to 92.4 µM
# How it was run: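 ONE-Glo luminescence, read 30 min after reagent addition at room temperature, reflected ARE reporter activity in HepG2 cells that had been incubated with compound for 16 hr at 37 C in 1% dialyzed FBS.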
# [10] = qHTS assay for small molecule agonists of the antioxidant response element (ARE) signaling pathway measured by Nrf2-dependant transcriptional activity - cell viability counter screen (AID 720653; active = well fitted curve in the direction sought with a large enough effect in the repeat runs; an effect the other way counts as inactive or inconclusive; also: % is scaled to controls: 0 for no effect and ±100 for the full control effect); settings: ARE-bla HepG2 viability, CellTiter-Glo ATP luminescence, 16 h; stronger effect = lower value
# How it was run: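 ARE-bla HepG2 cells (2,000/well) rested 5 hrs at 37C/5% CO2, then exposed to compounds in DMSO for 16 hrs. Viability was read in the same wells as intracellular ATP by luminescence, 30 min at room temperature after reagent addition.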
# [11] = qHTS assay for cell viability of HEK293 cells (AID 743288); settings: ATP luminescence (CellTiter-Glo), 18 h, stronger effect = lower value; also: % is scaled to controls: 0 for no effect and ±100 for the full control effect; nearly all actives have a fitted effect of over 50% in size
# How it was run: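 ATP luminescence (CellTiter-Glo) reports metabolically competent cell number after parental HEK293 cells, 2,000/well, were treated with DMSO-dissolved compounds for 18 h at 37 C; reagent incubation 30 min, room temperature.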
# [12] = qHTS assay for cell viability of the p53RE-bla HCT-116 cell line (AID 743292); settings: p53RE-bla HCT-116 viability, ATP luminescence, 16 h; series mostly up to 95 µM; also: % is scaled to controls: 0 for no effect and ±100 for the full control effect; nearly all actives have a fitted effect of over 55% in size
# How it was run: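 After plating at 4,000 cells per well and a 5 h rest at 37 C, HCT-116 cells carrying p53RE-bla received test chemicals in DMSO. Sixteen hours later at 37 C, CellTiter-Glo was added and luminescence recorded following 30 min at room temperature.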
# Retinoic acid receptor RXR-alpha (Homo sapiens), sequence (P19793 whole entry, looked up): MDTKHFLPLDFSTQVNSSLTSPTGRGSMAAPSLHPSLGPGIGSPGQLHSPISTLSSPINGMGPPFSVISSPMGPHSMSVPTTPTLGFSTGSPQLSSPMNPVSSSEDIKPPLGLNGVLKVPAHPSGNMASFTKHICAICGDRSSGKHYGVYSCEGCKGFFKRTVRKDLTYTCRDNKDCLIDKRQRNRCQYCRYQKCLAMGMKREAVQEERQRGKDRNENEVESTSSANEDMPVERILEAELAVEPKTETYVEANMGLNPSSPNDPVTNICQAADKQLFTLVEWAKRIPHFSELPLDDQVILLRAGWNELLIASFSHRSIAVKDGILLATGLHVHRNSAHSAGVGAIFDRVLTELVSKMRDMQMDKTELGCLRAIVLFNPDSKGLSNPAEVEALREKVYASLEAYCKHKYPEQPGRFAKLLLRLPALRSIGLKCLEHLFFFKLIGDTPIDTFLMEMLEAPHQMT
# Thyroid hormone receptor beta (Homo sapiens), sequence (P10828 whole entry, looked up): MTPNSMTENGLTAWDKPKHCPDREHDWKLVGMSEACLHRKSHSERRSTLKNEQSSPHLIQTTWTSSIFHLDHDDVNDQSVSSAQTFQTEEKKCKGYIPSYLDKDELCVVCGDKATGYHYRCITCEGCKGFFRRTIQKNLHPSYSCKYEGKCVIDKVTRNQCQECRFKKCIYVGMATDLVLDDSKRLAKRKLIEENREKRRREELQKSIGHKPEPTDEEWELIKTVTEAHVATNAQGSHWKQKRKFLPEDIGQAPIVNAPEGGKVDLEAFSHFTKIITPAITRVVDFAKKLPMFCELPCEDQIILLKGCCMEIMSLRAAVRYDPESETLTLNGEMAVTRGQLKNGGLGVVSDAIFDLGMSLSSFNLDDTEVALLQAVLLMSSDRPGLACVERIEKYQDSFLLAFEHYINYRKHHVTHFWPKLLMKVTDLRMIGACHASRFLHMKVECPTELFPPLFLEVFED
# Peroxisome proliferator-activated receptor alpha (Homo sapiens), sequence (Q07869 whole entry, looked up): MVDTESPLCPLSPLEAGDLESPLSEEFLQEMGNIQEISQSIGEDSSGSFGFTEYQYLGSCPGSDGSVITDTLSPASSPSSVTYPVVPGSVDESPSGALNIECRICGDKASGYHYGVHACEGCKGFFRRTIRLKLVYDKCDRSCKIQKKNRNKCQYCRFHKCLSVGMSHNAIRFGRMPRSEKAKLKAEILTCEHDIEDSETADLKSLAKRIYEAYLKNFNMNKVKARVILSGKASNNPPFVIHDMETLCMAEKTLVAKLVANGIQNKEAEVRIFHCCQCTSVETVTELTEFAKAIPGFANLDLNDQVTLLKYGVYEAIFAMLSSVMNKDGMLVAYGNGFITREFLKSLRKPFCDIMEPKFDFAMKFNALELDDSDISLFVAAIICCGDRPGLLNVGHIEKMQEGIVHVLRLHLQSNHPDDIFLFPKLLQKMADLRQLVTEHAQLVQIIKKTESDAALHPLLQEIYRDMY
smiles,measurement,setting,value
COc1c(Cl)ccc(Cl)c1C(=O)O,max response,[1],-9.41%
same,outcome,[2],inactive
same,max response,[3],-0.329%
same,max response,[4],3.8% (inactive)
same,activity change % (negative = inhibition),[5],5.53% (inactive)
same,Potency,[6],inactive
same,activation,[7],1.18% (inactive)
same,max response,[8],0.109% (inactive)
same,outcome,[9],inactive
same,max response,[10],-4.23% (inactive)
same,max response,[11],-3.63% (inactive)
same,outcome,[12],inactive
